Data published in PubChem BioAssay (NCI).
Several values for one entry are separate records, joined by “and”; a condition that tells them apart may be missing. Identical values can stand only once. This is part of a sample that, as a whole, favours compounds with a hit. Of some 79,000 tested, about 15% had one in any assay. Activity calls are given as the source filed them. Cut-off read from the data, not from the text of the source: active = growth inhibition above about 70%; inactive = the rest.

Key:
[1] = NCI Yeast Anticancer Drug Screen. Data for the rad50 strain (AID 155);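 note: 0% = growth of vehicle-only cultures of the same strain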; conditions: S. cerevisiae rad50 strain growth inhibition, hits give high values; at 50.0 µM unless noted
How it was run: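 Growth of the mutant yeast was measured after compound exposure and referenced to vehicle-treated cultures.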

[2] = NCI Yeast Anticancer Drug Screen. Data for the mec2-1 strain (AID 157); conditions: S. cerevisiae mec2-1 strain, hits give high values; at 50.0 µM unless noted
How it was run: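 Each compound was tested on mec2-1 yeast, a strain altered in DNA damage repair or cell cycle control. Growth inhibition is reported relative to vehicle.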

[3] = NCI Yeast Anticancer Drug Screen. Data for the sgs1 mgt1 strain (AID 161);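 note: 0% = growth of cultures given vehicle only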; conditions: S. cerevisiae sgs1 mgt1 strain, hits give high values; at 50.0 µM unless noted
How it was run: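 Test agents were incubated with a DNA-repair-mutant yeast strain. Growth was then read and compared against vehicle-treated controls.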

[4] = NCI Yeast Anticancer Drug Screen. Data for the cln2 rad14 strain (AID 165);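 note: 0% = growth equal to vehicle treated cultures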; conditions: S. cerevisiae cln2 rad14 strain, hits give high values; at 50.0 µM unless noted
How it was run: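 Test compounds were added to cln2 rad14 yeast cultures; inhibition of growth was then determined by comparison with vehicle treatment.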

[5] = NCI Yeast Anticancer Drug Screen. Data for the bub3 strain (AID 167); conditions: S. cerevisiae bub3 mutant strain, hits give high values; at 50.0 µM unless noted
How it was run: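 Whole-cell yeast assay. The mutant strain was incubated with compounds, and growth inhibition was determined by comparison with vehicle-treated cells.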

[6] = NCI Yeast Anticancer Drug Screen. Data for the mlh1 rad18 strain (AID 175); conditions: S. cerevisiae mlh1 rad18 strain growth inhibition, hits give high values; at 50.0 µM unless noted
How it was run: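 Inhibition values reflect reduced growth of mutant yeast versus vehicle-treated controls following compound exposure; the mutations affect DNA damage repair.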

Measured: growth inhibition

O=c1c2cc(Cl)ccc2c2ccc(Cl)cc2c(=O)n1-c1ccc2c(c1)Cc1ccccc1-2
inactive: [1] 1.65% | [2] -0.2% | [3] -1.7% | [4] -10.6% | [5] 8.8% | [6] -3.4%

c1ccc2c(c1)Cc1cc3ccccc3cc1C2
inactive: [1] -32.2% | [2] -44.9% | [3] -29.5% | [4] 0.75% | [5] -33.2% | [6] -27.8%

O=C(C/C(=N/O)c1ccccc1)c1ccccc1
inactive: [1] -14.7% | [2] -4.65% | [3] -8.5% | [4] 15.4% | [5] 5.35% | [6] -1.8%

CNCc1cc(Br)cc(Br)c1O
inactive: [1] 6.9% | [2] -6.2% | [3] 15.4% | [4] -43.1% | [5] 1.45% | [6] -2.6%

O=C(O)CC(c1ccccc1)C(CC(=O)O)c1ccccc1 (stereo unspecified)
inactive: [1] -3.8% | [2] 8.75% | [3] 17.6% | [4] 17.2% | [5] 5.95% | [6] 9.85%

O=C(O)c1ccccc1C(=O)Nc1ccc(S(=O)(=O)Nc2nccs2)cc1
inactive: [1] -22.6% and -6.05% | [2] -15.9% and 9.8% | [3] -17.1% and 19.8% | [4] -4.7% and -20% | [5] -2.35% and -4.15% | [6] -18.5% and 25.6%

COc1ccc(O)cc1C=O
inactive: [1] -6.4% | [2] -7.05% | [3] -10.6% | [4] 4% | [5] -7.35% | [6] -4.75%

CC(C)c1ccc(/C(C(=O)O)=C(\O)C(=O)O)cc1
inactive: [1] -14.4% | [2] -7.25% | [3] -15.4% | [4] 29.9% | [5] -31.6% | [6] -7.45%

O=C(NCc1ccc(Cl)cc1)NC1CCCCC1
inactive: [1] 5.75% | [2] 36.9% | [3] 35.5% | [4] 2.7% | [5] 20.9% | [6] 46%

C=CCc1cc(OC)c2c(c1)C(O)CC(c1ccc(OC)c(OC)c1)O2 (stereo unspecified)
inactive: [1] 16.5% | [2] 1.25% | [3] 18.6% | [4] -14.3% | [5] 22.6% | [6] -4%

CC(C)(C)OC(=O)NCCCCC(N)C(N)=O (stereo unspecified)
inactive: [1] -19.6% | [2] -32.2% | [3] -31.9% | [4] 15.8% | [5] 5.15% | [6] -1.95%

CCOC(=O)Nc1ccccc1OCC
inactive: [1] -10.6% | [2] 2% | [3] -4.3% | [4] -90% | [5] 6.2% | [6] -3.45%

Cc1ccc(S(=O)(=O)OCC2C3C=CC(C4C=CC43)C2COS(=O)(=O)c2ccc(C)cc2)cc1 (stereo unspecified)
inactive: [1] -4.25% | [2] -0.65% | [3] -10% | [4] -25.3% | [5] 11.8% | [6] -0.4%

CCOP(=O)(OCC)/C(=C/n1c(=S)[nH]c2ccccc21)C(=O)OC
inactive: [1] -29.8% | [2] -55.1% | [3] -10% | [4] 0.9% | [5] -0.8% | [6] -22.2%

CN(C)C1=NS(=O)(=O)c2ccccc21
inactive: [1] -0.75% | [2] 1% | [3] -7.25% | [4] -40.3% | [5] 6.35% | [6] 2.9%

c1ccc(N2CN(c3ccccc3)C2)cc1
inactive: [1] -19.4% | [2] -8.25% | [3] 4% | [4] -11.6% | [5] 5.6% | [6] 15.8%

COS(=O)(=O)N(C)c1nc(N(C)C)nc(N(C)C)n1
inactive: [1] -2.25% | [2] -12.2% | [3] -1.2% | [4] 22.9% | [5] 3.95% | [6] -0.95%

CC(O)(c1ccccc1)c1ccccc1
inactive: [1] -13.3% | [2] -1.75% | [3] -25.6% | [4] -16.8% | [5] -2.3% | [6] -33.3%

COc1c(Cl)cc(C(c2cc(Cl)c(OC)c(Cl)c2)C(Cl)(Cl)Cl)cc1Cl
inactive: [1] -11.7% | [2] -16.4% | [3] -13% | [4] -23.7% | [5] -3.95% | [6] 10.4%

COc1ccc2c(c1OC(C)=O)-c1cc(OC(C)=O)cc3c1C(C2)N(C(=O)CBr)CC3 (stereo unspecified)
active: [3] 70.2%
inactive: [1] 62% | [2] 54.2% | [4] 36% | [5] 20.5% | [6] 59.4%

O=C(c1ccccc1)C1(c2ccccc2)OC1(C(=O)c1ccccc1)c1ccccc1 (stereo unspecified)
inactive: [1] 15.4% | [2] -4.75% | [3] 7.5% | [4] -7.65% | [5] -3.3% | [6] 4.2%

COc1ccc(-c2nc(Sc3c([N+](=O)[O-])ncn3C)n[nH]2)cc1
inactive: [1] -1.25% | [2] 5.75% | [3] 3.7% | [4] 25.7% | [5] 12.5% | [6] -6.6%

Fc1cccc(C(Nc2nncs2)Nc2nncs2)c1F
inactive: [1] 5.5% | [2] 8.95% | [3] 29.8% | [4] -1.2% | [5] 5.15% | [6] 28.2%

O=C(O)CN(CCCN(CC(=O)O)CC(=O)O)CC(=O)O
inactive: [1] -5% | [2] 0.85% | [3] -2.5% | [4] -14% | [5] -7.4% | [6] -30.2%

COc1ccc([N+](=O)[O-])cc1N(C)C
inactive: [1] 19.1% | [2] 17.4% | [3] 13.6% | [4] 9% | [5] -14.2% | [6] 4.55%

O=[N+]([O-])c1cc(COc2ccc(Cl)c(Cl)c2)ccc1Cl
inactive: [1] 1.8% | [2] 30.3% | [3] 38.5% | [4] -0.95% | [5] 46.4% | [6] 35.8%

CCOC(=O)C1C(=O)CC(C)(O)C(C(=O)OCC)C1c1ccc(OC)cc1 (stereo unspecified)
inactive: [1] -27.4% | [2] 2.55% | [3] 8.65% | [4] -5.95% | [5] -2% | [6] 21.8%

C(CCC1CO1)CC1CO1 (stereo unspecified)
inactive: [1] 3.25% | [2] -21.1% | [3] -31.6% | [4] -27.2% | [5] -5.45% | [6] -22.8%

CC(C)CC(C(=O)NC1CCCCC1)N1C(=O)c2ccccc2C1=O (stereo unspecified)
inactive: [1] -17.1% | [2] 1.9% | [3] -4.3% | [4] -8.2% | [5] -4.4% | [6] 20.7%

CCOC(=O)CC(c1ccccc1)C(C)(C(=O)OCC)C(=O)OCC (stereo unspecified)
inactive: [1] -18.3% | [2] -10.8% | [3] 14.8% | [4] 35.9% | [5] 14.2% | [6] -9.3%

CCN(CC)CCCCCCNc1cc(OC)c(OC)c2c(C)ccnc12
inactive: [1] 23.6% | [2] 18.1% | [3] 5.6% | [4] -14.4% | [5] -1.8% | [6] 28.2%

CC(C)COC(=O)C(CC(C)C)NC(=O)C(C)O (stereo unspecified)
inactive: [1] 5.95% | [2] -17.4% | [3] -13.3% | [4] 10.8% | [5] -14.7% | [6] 6.6%

CSc1nc2c([nH]1)c(=O)n(C)c(=S)n2C
inactive: [1] 4.95% | [2] 6.05% | [3] -0.85% | [4] 12.1% | [5] 0.4% | [6] -4.25%

O=c1[nH]nc(Cc2ccccc2)n1CCO
inactive: [1] 13.2% | [2] 2.65% | [3] 18.1% | [4] 1.3% | [5] 8.9% | [6] -43.4%

CCC(=O)NC(Nc1ccccc1F)(C(F)(F)F)C(F)(F)F
inactive: [1] -29.2% | [2] -18.2% | [3] -18.1% | [4] -4% | [5] -41.9% | [6] -35.9%

O=C(NCCS)C(=O)NCCS
inactive: [1] -1.55% | [2] 7.9% | [3] 3.65% | [4] 9.7% | [5] -12.7% | [6] -10.2%

N#Cc1sc2c(c1OC(=O)c1cccs1)c(=O)n(-c1ccccc1)c(=S)n2-c1ccccc1
inactive: [1] 3.1% | [2] 10.4% | [3] 17.2% | [4] -5.55% | [5] 25.8% | [6] 15.2%

COC(=O)CN(CC(=O)NCCCBr)C1CCCCC1N(CC(=O)OC)CC(=O)OC (stereo unspecified)
inactive: [1] -23.9% | [2] -17.1% | [3] 10.2% | [4] -23% | [5] -26.9% | [6] -22.7%

Cc1ccc([N+](=O)[O-])cc1NS(=O)(=O)c1cc(Cl)c(Cl)cc1Cl
inactive: [1] 19.8% | [2] 36.6% | [3] 49.2% | [4] -8.5% | [5] 1.2% | [6] 61.2%

CC(=O)CCCCC(=O)Nc1ccc(CC(NC(=O)OC(C)(C)C)C(=O)NCC(=O)OCc2ccccc2)cc1 (stereo unspecified)
inactive: [1] -38.5% | [2] -4.5% | [3] -1.6% | [4] 8.85% | [5] 10% | [6] -12.1%

O=C1NC(N/N=C\C(O)C(O)C(O)CO)=N/C1=C/c1ccc(Cl)cc1 (stereo unspecified)
inactive: [1] 43.2% and 45.5% | [2] 37% and 43% | [3] 44.8% and 35.1% | [4] 36.8% and 26.8% | [5] 38.1% and 43% | [6] 14.8% and 38.6%
